Only some compounds are listed: those with a hit (about 4.5% of all), similar ones and a draw of the others.
ssDAF-12 act: activators of S. stercoralis DAF-12 nuclear receptor; HEK293 ssDAF-12/GRIP1 lit1-tk-luc reporter, luminescence; % of 3 µM dafachronic acid response; activation, % at 6.8 µM; 370,000 tested, 1% active;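 active = activation above the mean over all tested compounds plus 3 SD, cut at about 0.9% in these data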;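 note: 0% = DMSO-only wells and 100% = 3 µM delta7-dafachronic acid wells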
hgDAF-12 ag: hgDAF-12 agonism, primary luciferase screen; HEK293 GAL4-hgDAF12 UAS-luciferase reporter, agonist luminescence; normalized to butyrate control; activation, % at 6.8 µM; 370,000 tested, 1.8% active;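 active = activation above a cutoff set at the mean of all screened compounds plus 3 SD, cut at about 10% in these data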;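 note: 0% = DMSO wells and 100% = sodium butyrate wells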
DAX1 inh-1: NR0B1 (DAX1) inhibition. HEK293 Gal4-DAX1 luciferase reporter, luminescence. inhibition, % at 6.75 µM. 340,000 tested, 0.99% active. AID 504766;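 active = inhibition above the mean over all tested compounds plus 3 SD, cut at about 4.2% in these data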;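 note: 0% = DAX1-transfected cells with DMSO and 100% = empty-vector control cells with DMSO; inhibition shows as a rise in luminescence from relieved DAX1 repression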
Target sequence (P51843 207-470 limits assumed): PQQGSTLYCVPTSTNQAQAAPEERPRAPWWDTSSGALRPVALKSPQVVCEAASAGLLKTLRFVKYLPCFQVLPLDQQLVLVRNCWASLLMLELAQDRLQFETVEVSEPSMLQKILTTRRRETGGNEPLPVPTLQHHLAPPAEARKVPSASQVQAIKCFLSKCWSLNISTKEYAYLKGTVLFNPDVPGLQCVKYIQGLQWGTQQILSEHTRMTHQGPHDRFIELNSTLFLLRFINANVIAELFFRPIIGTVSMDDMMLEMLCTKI
GAA850 FXN act: activators of GAA850 frataxin (FXN) promoter. HEK293 lucGAA850 FXN promoter luciferase reporter, 24 h; percent of 10 µM SAHA response. activation, % at 6 µM. 360,000 tested, 0.56% active;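 active = activation above the average of all compounds screened plus 3 SD, cutoff fixed separately per campaign, cut at about 7.5% in these data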;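 note: 0% = DMSO wells and 100% = 10 µM SAHA wells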
DAX1 inh-2: blocks DAX1 repression of SF-1 activated StAR promoter. 370,000 tested, 1.1% active. HEK293T StAR-luciferase reporter, SF-1/DAX-1 repression relief. AID 652010. inhibition, % at 6.8 µM;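 active = inhibition above the mean over all tested compounds plus 3 SD, cut at about 3.6% in these data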;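 note: 0% = DAX-1 cells with DMSO and 100% = cells lacking DAX-1 with DMSO; higher inhibition means more luminescence from relief of DAX-1 repression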
hcDAF-12 act: H. contortus DAF-12 activation, primary screen; AID 652067; 370,000 tested, 1.4% active; HEK293 hcDAF-12 lit1-tk-luc reporter, luminescence; 0% DMSO, 100% Δ7-dafachronic acid; activation, % at 6.8 µM;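 active = activation above the mean of all tested compounds plus 3 SD, cut at about 5.5% in these data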;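 note: 100% = response to 3 µM Δ7-dafachronic acid high control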
* hit, by the source's call; . = no result given.

SMILES | ssDAF-12 act | hgDAF-12 ag | DAX1 inh-1 | GAA850 FXN act | DAX1 inh-2 | hcDAF-12 act
Cn1cccc1C(=O)OCc1cc(-c2ccco2)on1 | -0.1 | 10.2 | 2.9 | 5.6 | 4.3* | 1.8
COc1ccccc1NC(=O)/C=C\c1ccco1 | -0.2 | 3.1 | 1.2 | 1.5 | 0.1 | 5.6*
CCOC(=O)[C@@H](CCc1ccccc1)N[C@@H](C)C(=O)N1CCC[C@H]1C(=O)O | -1.4 | 2.7 | . | . | 0.8 | 0.7
N=c1n(CCN2CCCCC2)c2ccccc2n1CC(O)c1ccco1 (stereo not drawn) | -1.5 | -0.3 | 5.1* | -2.2 | 1.1 | 1.9
COc1ccc2c(c1)CC(C)C/C2=N\NC(=O)c1ccco1 (stereo not drawn) | 0.5 | 10.3 | 2.4 | 4.3 | 2.5 | 3.5
CN1CCc2c(sc(/N=C/c3cc(Cl)ccc3O)c2C#N)C1 | -0.3 | 2.8 | 6.8* | -1.6 | 0.7 | 2.0
COC(=O)[C@@]12CCCCC3=C1N(CCC3)C(=O)[C@H]2CC(=O)NCc1ccc(OC)c(OC)c1 | -1.4 | 0.0 | . | . | 0.9 | -2.4
CCCc1cc(=O)oc2cc(OC(C)C(=O)NCC3CCC(C(=O)O)CC3)c(Cl)cc12 (stereo not drawn) | -1.4 | 1.0 | 4.5* | 1.8 | 0.8 | -1.0
Fc1ccc(-c2nc3c4ccccc4ccn3c2Cc2cccc(Cl)c2)cc1 | 0.7 | 4.3 | . | . | 1.9 | 5.9*
OC[C@H]1O[C@H](OCc2ccccc2)[C@H](O[C@@H]2OC[C@@H](O)[C@H](O)[C@H]2O)[C@@H](O)[C@@H]1O | -1.1 | 3.0 | 6.3* | -1.5 | 0.6 | -1.5
c1ccc(Cc2cc(-c3ccccc3)on2)cc1 | -0.6 | 9.8 | 5.5* | 4.7 | 0.4 | 1.1
COCc1cc(C)nc(SCC(=O)Oc2ccccc2)c1C#N | -0.9 | 3.4 | 1.0 | 1.0 | -1.7 | -0.8
CCCCCCCCN1CCS(=O)(=O)N(Cc2ccc(OC)cc2)C(C(=O)OC)C1 (stereo not drawn) | -1.7 | -1.6 | . | . | -2.3 | -2.4
CC(C)C[C@H]1CN=C(Nc2ccccc2)N1CC1CCC(C(C)(C)C)CC1 (stereo partly drawn) | . | . | 4.5* | -1.1 | . | .
CC(=O)c1ccc(NC(=O)CCS(=O)(=O)c2ccc3c(c2)n(C)c(=O)c(=O)n3C)cc1 | . | . | 4.8* | 1.3 | . | .
CC(=O)Nc1cccc(NC(=O)C(=O)c2cn(CC(=O)N3CCCC3)c3ccccc23)c1 | 1.2* | 5.3 | 0.0 | 0.9 | 1.6 | 6.0*
CC1CCCCN1C(=O)COC(=O)c1cc(-c2cccs2)nn1-c1ccccc1 (stereo not drawn) | -1.4 | 1.0 | -0.1 | 1.6 | -1.4 | -1.0
Cc1ccc(OCCCC(=O)NC2CCCCC2)cc1 | -0.8 | 1.2 | 5.0* | 0.0 | -0.4 | -3.3
Cn1c(O)c(N=NC(=O)C2COc3ccccc3O2)c2ccccc21 (stereo not drawn) | -0.5 | 3.4 | -0.6 | 1.2 | -0.3 | 1.8
Cc1ccc(C)c(OCC(O)CNC2CCCC2)c1 (stereo not drawn) | -0.8 | 4.2 | 0.5 | -0.5 | -0.6 | 3.2
Cc1cc(C)nc(NC(=S)N2CCN(c3ccc(Cl)c(Cl)c3)CC2)c1 | -1.8 | 2.3 | . | . | . | -3.7
FC(F)(F)c1ccccc1CN1CCCc2nc(-c3ccccc3)ccc21 | -0.9 | 0.2 | . | . | 1.1 | 0.5
Cc1ccc2c(nc3s/c(=C/c4cccs4)c(=O)n32)c1C | 0.5 | 4.0 | 2.1 | 2.2 | -0.1 | 6.2*
C=CCOc1ccc(/C=C2\SC(=S)N(N3CCOCC3)C2=O)cc1 | -0.1 | 9.9 | 1.4 | -0.7 | 2.1 | 5.7*
Cc1cnc(-c2nc3ccccc3n2C(C(=O)NC(C)(C)C)c2ccncc2)cn1 (stereo not drawn) | 0.1 | 11.0* | . | . | 1.3 | -1.1
SMILES | ssDAF-12 act | hgDAF-12 ag | DAX1 inh-1 | GAA850 FXN act | DAX1 inh-2 | hcDAF-12 act
CN(CCCOC(=O)c1occ2ccccc12)C1CN(Cc2cn(Cc3ccccc3Cl)nn2)S(=O)(=O)C1 (stereo not drawn) | -1.8 | 2.2 | . | . | 0.5 | -1.6
O=S(=O)(c1ccccc1F)n1c(CN2CCOCC2)nc2ccccc21 | -0.4 | 1.8 | . | . | -0.2 | 0.1
Nc1cc2c(cc1Br)-c1ccc(F)cc1C2O (stereo not drawn) | 0.6 | 11.6* | 1.5 | 4.0 | -0.1 | 3.1
O=C(COC(=O)COc1ccc2ccccc2c1)NCC(F)(F)F | -1.3 | -0.3 | 0.5 | -0.7 | 0.0 | 5.6*
O=c1c2c3c(sc2nc2n1CCCCC2)C(O)CCC3 (stereo not drawn) | -1.1 | 11.2* | 0.7 | 2.9 | 3.6 | 2.0
CC(=O)N1c2ccccc2C(C)=NCC1C(=O)NC1CCCCC1 (stereo not drawn) | -1.4 | 0.1 | . | . | -1.0 | 2.1
Cc1ccc(Cn2cc(CN3[C@H](C)COc4cc(Br)ccc4S3(=O)=O)nn2)cc1 | -1.5 | -1.2 | . | . | -0.8 | -1.9
COc1ccc(NC(=S)Nc2ccc3nccnc3c2)cc1 | -0.5 | 10.6* | -0.2 | 2.7 | 1.2 | 2.7
COC(=O)[C@]12C[C@H](CC(=O)NCc3ccc(C)o3)C(=O)N(Cc3ccc4c(c3)OCO4)C1=C[C@H](C(C)(C)C)O[C@@H]2C | -1.3 | -0.2 | . | . | -1.1 | -2.8
COCCn1c(SCC(=O)Nc2ccc(F)cc2F)nc2c([nH]c3ccccc32)c1=O | 0.8 | -2.8 | 0.0 | 3.3 | 2.9 | 4.3
CN(CC1CCOCC1)C(=O)CC1C(=O)NCCN1CC1CCCCC1 (stereo not drawn) | -1.0 | 1.6 | 5.7* | -0.9 | -0.5 | -2.9
Cc1cn2c(=O)c3ncn(C4OC(CO)C(O)C4O)c3n(C)c2n1 (stereo not drawn) | -1.8 | 0.0 | . | . | 0.1 | -1.8
Cc1ccc(S(=O)(=O)NC[C@@H]2C[C@H](c3ccccc3)ON2S(=O)(=O)c2ccc(C)cc2)cc1 | -1.1 | 0.1 | . | . | . | -0.8
Clc1ccc(-c2nc3ncccn3c2Cl)cc1 | . | . | 0.1 | 13.4* | . | .
COC(=O)c1ccc2nc(-c3ccc(C)cc3)c(Cc3cccc(F)c3)n2c1 | -1.1 | 1.5 | . | . | 0.2 | 1.2
CC(C)C(NC(=O)C12CC3CC(CC(C3)C1)C2)C(=O)N/N=C/C1=C(N2CCOCC2)C(=C\c2cccc([N+](=O)[O-])c2)/CC1 (stereo not drawn) | -0.7 | 0.8 | -0.3 | 0.3 | -0.8 | -0.2
O=C(NCCc1c[nH]c2ccccc12)c1cc(S(=O)(=O)N2CCCCC2)ccc1N1CCOCC1 | 1.9* | 0.8 | -1.0 | 2.0 | 0.3 | 1.6
Cc1nnc(N2CCOCC2)c2nn(-c3ccccc3)c(C)c12 | -1.8 | -1.4 | 0.8 | 1.7 | -0.6 | -1.0
CCOC(=O)c1cccc(NC(=O)CN(C)S(=O)(=O)c2ccc(Br)s2)c1 | -2.0 | -1.9 | . | . | -0.7 | -1.5
COC(=O)[C@]12C[C@H](CC(=O)NCc3ccc(OC)c(OC)c3)C(=O)N(Cc3cccc4ccccc34)C1=C[C@H](C(C)(C)C)O[C@@H]2C | -0.8 | 0.2 | . | . | -1.5 | -0.5
CC(C)(C)OC(=O)NCc1cc(F)ccc1/C=C/S(=O)(=O)NCc1ccc(F)cc1 | -1.5 | -1.7 | . | . | -1.6 | -2.2
C/C(=N/O)c1cccc(N2Cc3ccccc3C2)c1 | -0.6 | 1.5 | -1.4 | 0.2 | 0.3 | 1.9
CCOC(=O)CC[C@@H]1CC[C@]2(CCCN(Cc3ccc(Cl)cc3)C2)O1 | -0.5 | 1.9 | . | . | 0.4 | 1.2
CCOC(=O)Cn1cc(CN2C(C(=O)OC)CN(C3CC3)CCS2(=O)=O)nn1 (stereo not drawn) | -1.4 | 3.5 | . | . | 0.2 | -2.5

Source: PubChem BioAssay
